The values below come from PubChem BioAssay.

Several values for one entry are separate records, joined by “and”; a condition that tells them apart may be missing. Equal entries are not always repeated. Activity calls are given as the source filed them. Rule as the data show it, unless noted: active = parasite load remaining mostly below about 12% (no sharp cut-off); inactive = mostly above about 10%.

What is called viability is a read-out of living cells in per cent, often relative to untreated cells.

A short description of experiment [1]: liver-stage malaria parasite growth inhibition, primary screen, cell-based, HepG2, luciferase luminescence, HepG2 viability (AID 624349).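 Also: 100% = mean of DMSO negative control wells on the same plate.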 The note with it: P. berghei liver stage in HepG2, luciferase luminescence, concentration not given here; parasite load remaining: stronger effect = lower value; viability: measured here: HepG2 viability without parasites.
The nature of experiment [2]: sensitizers of A549 cells to miR-34 induction, primary screen, imaging, A549 dox-inducible miR-34, nuclei and caspase counts (AID 1347080;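 active = compounds whose cell count with miR-34 switched on is under 0.7 times the count with it off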). The following applies: A549 miR-34 inducible, Hoechst nuclei count, 48 h.
Experiment [3] in a line: survival rescue of mitochondrial mutant cells in low glucose, primary screen, MELAS cybrids, Rieske KO mouse fibroblasts, CellTiter-Glo (AID 1508586;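 active = mean z-score across replicates of 1.96 or higher in either the MELAS or the Rieske mutant cell line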;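 also: z relative to plate mean and SD of compound and empty wells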). For orientation: Cellular ATP, detected with luciferase, serves as a proxy for viable cell number.
Experiment [4] can be described thus: viability rescue of complex I mutant cybrids, primary screen, cell-based, galactose medium, ATP luminescence (AID 1645843;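 active = z-score of at least 1.8 in each of two replicates, scored against plate mean and spread of sample wells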;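 also: positive z means more ATP and so rescue of galactose-driven cybrid death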). The following applies: complex I mutant cybrid cells, 72 h, stronger effect = higher value.
A short description of experiment [5]: hESC survival regulators, cell-based (AID 493140; call rule not given here;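 also: cells exposed to compounds for four days before counting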). The note with it: human embryonic stem cell survival screen; stronger effect = higher value.
Where [6] appears, read: stronger effect = lower value, cell number ratio, induced over uninduced.
Where [7] appears, read: measured here: relative caspase fold change +Dox/-Dox.
[8] abbreviates: measured here: total cells with miR-34 induction, stronger effect = lower value.
Where [9] appears, read: measured here: total cells without miR-34 induction.
Setting [10] is: MELAS cybrid survival, CellTiter-Glo 48 h, stronger effect = higher value.
The mark [11] stands for this setting: Rieske KO mouse fibroblast survival, CellTiter-Glo 72 h.

For the molecule `CO[C@@H]1[C@@H](OC(N)=O)[C@H](O)[C@H](Oc2ccc3c(O)c(NC(=O)c4ccc(O)c(CC=C(C)C)c4)c(=O)oc3c2C)OC1(C)C`, the parasite load remaining in experiment [1] was 81.2% (inactive). In addition, the viability in experiment [1] was determined as 108%. Further, the fold change was 0.831 (inactive) in experiment [2] (setting [6]) and 1.55 in experiment [2] (setting [7]). The cell count was determined as 9200 in experiment [2] (setting [8]) and 11100 in experiment [2] (setting [9]). Moreover, the z-score is 0.157 (inactive) in experiment [3] (setting [10]), 0.871 in experiment [3] (setting [11]) and 1.12 (inactive) in experiment [4].
With `CCCCCCCCCCCCCCCC(=O)O[C@@H]1[C@@H](O)[C@@H](O)[C@@H](C(NC(=O)[C@@H]2C[C@@H](CCC)CN2C)C(C)Cl)O[C@@H]1SC` (some centres not stated), the parasite load remaining in experiment [1] was 67.8% (inactive). Also, the viability in experiment [1] came to 204%. Moreover, the fold change in experiment [2] (setting [6]) was 0.867 (inactive); in experiment [2] (setting [7]), 1.18. The figures for the cell count in experiment [2] (setting [8]) and in experiment [2] (setting [9]) were 9340 and 10800, respectively. The values for the z-score in experiment [3] (setting [10]), in experiment [3] (setting [11]) and in experiment [4] were 0.27 (inactive), -0.444 and 0.11 (inactive), respectively.
As to `O[C@H]1[C@H](O)[C@@H](O)[C@@H]2O[C@@H]2[C@@H]1O`, the parasite load remaining in experiment [1] is 29.7% (inactive). For the same molecule, in experiment [1], the viability was 72%. Further, the fold change in experiment [2] (setting [6]) is 0.828 (inactive); in experiment [2] (setting [7]), 1.47. Moreover, the cell count amounted to 9740 in experiment [2] (setting [8]) and 11800 in experiment [2] (setting [9]). In addition, the z-score was 0.534 (inactive) in experiment [3] (setting [10]), 0.1 in experiment [3] (setting [11]) and 0.2 (inactive) in experiment [4].
In the case of `C=C1CC[C@H](O)C/C1=C/C=C1\CCC[C@]2(C)[C@@H]([C@H](C)CCCC(C)(C)O)CC[C@@H]12`, the survival in experiment [5] was 84.6 (inactive). Further, the parasite load remaining in experiment [1] was 63.8% (inactive). Moreover, the viability in experiment [1] came out at 110%. Besides, the fold change in experiment [2] (setting [6]) was 1.02 (inactive) and 0.856 (inactive); in experiment [2] (setting [7]), 1.06 and 1.42. For the same molecule, the cell count in experiment [2] (setting [8]) was 6030 and 8450; in experiment [2] (setting [9]) it was 5930 and 9870. Further, the z-score in experiment [3] (setting [10]) is 0.872 (inactive); in experiment [3] (setting [11]), 0.441; in experiment [4], -1.75 (inactive).
As to `C[C@H](C(=O)O)c1cccc(C(=O)c2ccccc2)c1`, the survival in experiment [5] was 115 (inactive). Further, the parasite load remaining in experiment [1] is 42.4% (inactive). Moreover, the viability in experiment [1] amounted to 93%. Moreover, the figures for the fold change in experiment [2] (setting [6]) and in experiment [2] (setting [7]) were 0.744 (inactive) and 1.59, respectively. Besides, the cell count in experiment [2] (setting [8]) worked out at 7940; in experiment [2] (setting [9]), 10700. The z-score in experiment [3] (setting [10]) was -0.319 (inactive); in experiment [3] (setting [11]), -0.518; in experiment [4], 0.4 (inactive).
As for `CC1=C(CC(=O)O)c2cc(F)ccc2/C1=C/c1ccc(S(C)=O)cc1` (configuration not stated), the survival in experiment [5] was 19.2 (inactive). Further, the parasite load remaining in experiment [1] was 88.6% (inactive) and 52.4% (inactive). In addition, in experiment [1], the viability was 91.8% and 138%. Besides, the fold change in experiment [2] (setting [6]) is 0.93 (inactive); in experiment [2] (setting [7]) it was 1.38. In addition, the cell count in experiment [2] (setting [8]) amounted to 9820; in experiment [2] (setting [9]) it was 10600. Moreover, the z-score in experiment [3] (setting [10]) was -0.379 (inactive); in experiment [3] (setting [11]) it was -0.389; in experiment [4], 0.615 (inactive).
For the molecule `C=C1/C(=C/C=C2/CCC[C@]3(C)[C@@H]([C@H](C)CCCC(C)C)CC[C@@H]23)C[C@@H](O)C[C@@H]1O`, the parasite load remaining in experiment [1] was 43.3% (inactive). Moreover, the viability in experiment [1] worked out at 115%. For the same molecule, the fold change in experiment [2] (setting [6]) was 0.847 (inactive); in experiment [2] (setting [7]), 0.894. Further, the cell count in experiment [2] (setting [8]) was determined as 8220; in experiment [2] (setting [9]), 9710. Besides, the z-score in experiment [3] (setting [10]) is 0.628 (inactive) and 0.37 (inactive); in experiment [3] (setting [11]), 0.674 and -0.198; in experiment [4], -2.23 (inactive).
On to `CN1C[C@H](C(=O)N[C@]2(C)O[C@@]3(O)[C@@H]4CCCN4C(=O)[C@H](Cc4ccccc4)N3C2=O)CC2c3cccc4[nH]cc(c34)C[C@H]21` (some centres not stated), for which, in experiment [1], the parasite load remaining was 81.9% (inactive) and 39.4% (inactive). In experiment [1], the viability was 69.3% and 96.5%. The fold change in experiment [2] (setting [6]) is 0.973 (inactive) and 0.855 (inactive); in experiment [2] (setting [7]) it was 1.1 and 1.21. The cell count was 7780 and 9120 in experiment [2] (setting [8]); 8000 and 10700 in experiment [2] (setting [9]). Further, the z-score in experiment [3] (setting [10]) was -0.956 (inactive); in experiment [3] (setting [11]) it was -0.402; in experiment [4] it was 0.325 (inactive).
Consider `CC[C@H]1OC(=O)[C@H](C)[C@@H](O[C@H]2C[C@@](C)(OC)[C@@H](O)[C@H](C)O2)[C@H](C)[C@@H](O[C@@H]2O[C@H](C)C[C@H](N(C)C)[C@H]2O)C(C)(O)C[C@@H](C)CN(C)[C@H](C)[C@@H](O)[C@]1(C)O` (some centres not stated), for which the parasite load remaining in experiment [1] is 18.4% (inactive). For the same molecule, in experiment [1], the viability is 65.5%. Also, the fold change was 0.876 (inactive) in experiment [2] (setting [6]) and 1.13 in experiment [2] (setting [7]). Moreover, the cell count stood at 9530 in experiment [2] (setting [8]) and 10900 in experiment [2] (setting [9]). For the same molecule, the z-score was -0.337 (inactive) and 0.0634 (inactive) in experiment [3] (setting [10]); -0.912 and -0.719 in experiment [3] (setting [11]); 0.015 (inactive) in experiment [4].
With `CC[C@H]1OC(=O)[C@H](C)[C@@H](O[C@H]2C[C@@](C)(OC)[C@@H](O)[C@H](C)O2)[C@H](C)[C@@H](O[C@@H]2O[C@H](C)C[C@H](N(C)C)[C@H]2O)[C@](C)(O)C[C@@H](C)/C(=N/OCOCCOC)[C@H](C)[C@@H](O)[C@]1(C)O`, the parasite load remaining in experiment [1] was 72.6% (inactive). In addition, the viability in experiment [1] worked out at 69.5%. Moreover, the fold change is 0.917 (inactive) in experiment [2] (setting [6]) and 1.04 in experiment [2] (setting [7]). The figures for the cell count in experiment [2] (setting [8]) and in experiment [2] (setting [9]) were 9160 and 9990, respectively. Moreover, the z-score in experiment [3] (setting [10]) was -0.295 (inactive); in experiment [3] (setting [11]), -0.333; in experiment [4] it was 0.145 (inactive).
Turning to `CO[C@H]1[C@@H]([C@@]2(C)O[C@@H]2CC=C(C)C)[C@]2(CC[C@H]1OC(=O)/C=C/C=C/C=C/C=C/C(=O)O)CO2`, the parasite load remaining in experiment [1] is 21% (inactive). For the same molecule, the viability in experiment [1] came to 104%. Moreover, the fold change in experiment [2] (setting [6]) is 0.953 (inactive); in experiment [2] (setting [7]), 1.44. For the same molecule, the figures for the cell count in experiment [2] (setting [8]) and in experiment [2] (setting [9]) were 6670 and 7000, respectively. Besides, the z-score was 0.116 (inactive) in experiment [3] (setting [10]), -0.135 in experiment [3] (setting [11]) and -0.585 (inactive) in experiment [4].
Turning to `CC[C@]1(O)C[C@H]2CN(CCc3c([nH]c4ccccc34)[C@@](C(=O)OC)(c3cc4c(cc3OC)N(C)[C@H]3[C@@](O)(C(N)=O)[C@H](O)[C@]5(CC)C=CCN6CC[C@]43[C@@H]65)C2)C1`, the parasite load remaining in experiment [1] is 29.7% (inactive). In addition, the viability in experiment [1] worked out at 79.5%. For the same molecule, the fold change in experiment [2] (setting [6]) is 1.02 (inactive); in experiment [2] (setting [7]), 1.58. Besides, the cell count in experiment [2] (setting [8]) was 1810; in experiment [2] (setting [9]), 1780. Also, the z-score in experiment [3] (setting [10]) is -2.11; in experiment [3] (setting [11]), 2.09; in experiment [4] it was -1.99 (inactive).
In the case of `C[N+](C)(C)[C@@H](Cc1c[nH]c(=S)[nH]1)C(=O)[O-]`, the parasite load remaining in experiment [1] is 52.4% (inactive). Also, the viability in experiment [1] came out at 234%. The results for the fold change in experiment [2] (setting [6]) and in experiment [2] (setting [7]) were 0.872 (inactive) and 1.27, respectively. The cell count in experiment [2] (setting [8]) turned out to be 9810; in experiment [2] (setting [9]), 11300. In addition, the z-score in experiment [3] (setting [10]) is -0.462 (inactive); in experiment [3] (setting [11]), -0.623; in experiment [4], 0.805 (inactive).
On to `CC#CCC(C)[C@H](O)/C=C/[C@@H]1[C@H]2C/C(=C/CCCC(=O)O)C[C@H]2C[C@H]1O` (some centres not stated), for which, in experiment [1], the parasite load remaining was 12.8% (inactive). Besides, the viability in experiment [1] worked out at 77.5%. Besides, the fold change is 0.876 (inactive) in experiment [2] (setting [6]) and 1.59 in experiment [2] (setting [7]). Moreover, the cell count in experiment [2] (setting [8]) was 8850; in experiment [2] (setting [9]), 10100. The figures for the z-score in experiment [3] (setting [10]), in experiment [3] (setting [11]) and in experiment [4] were -0.239 (inactive), -0.923 and 0.275 (inactive), respectively.
As for `CS(=O)(=O)c1ccc([C@@H](O)[C@@H](COC(=O)CN)NC(=O)C(Cl)Cl)cc1`, the parasite load remaining in experiment [1] was 19.3% (inactive). The viability in experiment [1] is 69.5%. For the same molecule, the fold change in experiment [2] (setting [6]) was 0.967 (inactive); in experiment [2] (setting [7]) it was 1.61. Moreover, the cell count in experiment [2] (setting [8]) is 9390; in experiment [2] (setting [9]), 9720. In addition, the z-score in experiment [3] (setting [10]) is -0.278 (inactive); in experiment [3] (setting [11]) it was 1.38; in experiment [4] it was -1.12 (inactive).
As for `CC1(C)C[C@H]1C(=O)N/C(=C\CCCCSC[C@@H](N)C(=O)O)C(=O)O`, the parasite load remaining in experiment [1] was 23.2% (inactive). In addition, in experiment [1], the viability came to 65%. Also, the figures for the fold change in experiment [2] (setting [6]) and in experiment [2] (setting [7]) were 0.879 (inactive) and 0.978, respectively. Moreover, the figures for the cell count in experiment [2] (setting [8]) and in experiment [2] (setting [9]) were 9660 and 11000, respectively. The values for the z-score in experiment [3] (setting [10]), in experiment [3] (setting [11]) and in experiment [4] were 0.461 (inactive), 1.05 and 0.565 (inactive), respectively.
